{"source": "PubChem BioAssay AID1159580", "about": "(chemical genetic matrix, 2015)", "test": "chemical genetic growth profiling, strain panel (AID 1159580);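 note: tested at 20 µM; growth read once vehicle control cultures reached saturation at 30 °C; 1 = growth at the plate median or of vehicle wells; lower values mean less growth of the strain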", "details": "S. cerevisiae deletion strains, growth OD", "note": "“And” between values parts separate entries of the source, which are not always exact repeats. Identical values can stand only once. The whole screen tested about 5,500 compounds, of which about 2,000 (36%) were called active. Another 18% or so got no clear call; they are omitted. Cut-off read from the data, not from the text of the source: active = normalized growth mostly below about 0.91 (no sharp cut-off); inconclusive = no clear call, values can overlap the other calls; inactive = mostly above about 0.92. The list shows a part of the results."}
{"smiles": "COc1ccc(C(=O)/C=C/c2ccccc2)cc1", "values": [{"measurement": "normalized growth", "setting": "locus YAL021C, strain ccr4, stronger effect = lower value", "result": "1.01 (inactive)"}, {"measurement": "normalized growth", "setting": "locus YAL026C, strain drs2, stronger effect = lower value", "result": "0.924 (inactive)"}, {"measurement": "normalized growth", "setting": "locus YAL030W, strain snc1, stronger effect = lower value", "result": "0.951 (inactive)"}, {"measurement": "normalized growth", "setting": "locus YBL061C, strain skt5, stronger effect = lower value", "result": "0.947 (inactive)"}, {"measurement": "normalized growth", "setting": "locus YBR009C, strain hhf1, stronger effect = lower value", "result": "0.825 (active)"}, {"measurement": "normalized growth", "setting": "locus YBR021W, strain FUR4, stronger effect = lower value", "result": "0.782 (active)"}, {"measurement": "normalized growth", "setting": "locus YBR023C, strain chs3, stronger effect = lower value", "result": "0.911 (active)"}, {"measurement": "normalized growth", "setting": "locus YBR171W, strain sec66, stronger effect = lower value", "result": "0.939 (inactive)"}, {"measurement": "normalized growth", "setting": "locus YBR229C, strain ROT2, stronger effect = lower value", "result": "0.991 (inactive)"}, {"measurement": "normalized growth", "setting": "locus YBR231C, strain swc5, stronger effect = lower value", "result": "0.927 (inactive)"}, {"measurement": "normalized growth", "setting": "locus YBR279W, strain paf1, stronger effect = lower value", "result": "0.951 (inactive)"}, {"measurement": "normalized growth", "setting": "locus YCL011C, strain gbp2, stronger effect = lower value", "result": "0.902 (active)"}, {"measurement": "normalized growth", "setting": "locus YCL016C, strain dcc1, stronger effect = lower value", "result": "0.876 (active)"}, {"measurement": "normalized growth", "setting": "locus YCL029C, strain bik1, stronger effect = lower value", "result": "0.822 (active)"}, {"measurement": "normalized growth", "setting": "locus YCL061C, strain MRC1, stronger effect = lower value", "result": "0.846 (active)"}, {"measurement": "normalized growth", "setting": "locus YCL069W, strain vba3, stronger effect = lower value", "result": "0.944 (inactive)"}, {"measurement": "normalized growth", "setting": "locus YCR088W, strain abp1, stronger effect = lower value", "result": "0.965 (inactive)"}, {"measurement": "normalized growth", "setting": "locus YDL005C, strain med2, stronger effect = lower value", "result": "0.992 (inactive)"}, {"measurement": "normalized growth", "setting": "locus YDL035C, strain GPR1, stronger effect = lower value", "result": "0.921 (inactive)"}, {"measurement": "normalized growth", "setting": "locus YDL040C, strain nat1, stronger effect = lower value", "result": "1.01 (inactive)"}, {"measurement": "normalized growth", "setting": "locus YDL074C, strain BRE1, stronger effect = lower value", "result": "0.738 (active)"}, {"measurement": "normalized growth", "setting": "locus YDL101C, strain DUN1, stronger effect = lower value", "result": "0.941 (inactive)"}, {"measurement": "normalized growth", "setting": "locus YDL185W, strain tfp1, stronger effect = lower value", "result": "0.942 (inactive)"}, {"measurement": "normalized growth", "setting": "locus YDL192W, strain arf1, stronger effect = lower value", "result": "0.832 (active)"}, {"measurement": "normalized growth", "setting": "locus YDR001C, strain nth1, stronger effect = lower value", "result": "0.982 (inactive)"}, {"measurement": "normalized growth", "setting": "locus YDR069C, strain doa4, stronger effect = lower value", "result": "0.995 (inactive)"}, {"measurement": "normalized growth", "setting": "locus YDR101C, strain arx1, stronger effect = lower value", "result": "0.867 (active)"}, {"measurement": "normalized growth", "setting": "locus YDR137W, strain rgp1, stronger effect = lower value", "result": "0.845 (active)"}, {"measurement": "normalized growth", "setting": "locus YDR150W, strain NUM1, stronger effect = lower value", "result": "1.01 (inactive)"}, {"measurement": "normalized growth", "setting": "locus YDR159W, strain sac3, stronger effect = lower value", "result": "0.956 (inactive)"}, {"measurement": "normalized growth", "setting": "locus YDR162C, strain NBP2, stronger effect = lower value", "result": "0.965 (inactive)"}, {"measurement": "normalized growth", "setting": "locus YDR195W, strain ref2", "result": "1.1 (inactive)"}, {"measurement": "normalized growth", "setting": "locus YDR297W, strain sur2, stronger effect = lower value", "result": "0.939 (inactive)"}, {"measurement": "normalized growth", "setting": "locus YDR318W, strain mcm21, stronger effect = lower value", "result": "0.798 (active)"}, {"measurement": "normalized growth", "setting": "locus YDR334W, strain swr1, stronger effect = lower value", "result": "0.999 (inactive)"}, {"measurement": "normalized growth", "setting": "locus YDR335W, strain msn5, stronger effect = lower value", "result": "0.889 (active)"}, {"measurement": "normalized growth", "setting": "locus YDR388W, stronger effect = lower value", "result": "0.955 (inactive)"}, {"measurement": "normalized growth", "setting": "locus YDR392W, strain spt3, stronger effect = lower value", "result": "0.194 (active)"}, {"measurement": "normalized growth", "setting": "locus YDR502C, strain sam2, stronger effect = lower value", "result": "0.787 (active)"}, {"measurement": "normalized growth", "setting": "locus YEL003W, strain gim4, stronger effect = lower value", "result": "0.856 (active)"}, {"measurement": "normalized growth", "setting": "locus YEL037C, strain rad23, stronger effect = lower value", "result": "0.982 (inactive)"}, {"measurement": "normalized growth", "setting": "locus YEL061C, strain CIN8 (second series), stronger effect = lower value", "result": "0.844 (active)"}, {"measurement": "normalized growth", "setting": "locus YER015W, strain faa2, stronger effect = lower value", "result": "0.956 (inactive)"}, {"measurement": "normalized growth", "setting": "locus YER016W, strain bim1, stronger effect = lower value", "result": "0.91 (active)"}, {"measurement": "normalized growth", "setting": "locus YER110C, stronger effect = lower value", "result": "0.873 (active)"}, {"measurement": "normalized growth", "setting": "locus YER111C, strain swi4, stronger effect = lower value", "result": "0.968 (inactive)"}, {"measurement": "normalized growth", "setting": "locus YER155C, strain BEM2 (second series), stronger effect = lower value", "result": "0.268 (active)"}, {"measurement": "normalized growth", "setting": "locus YER155C, strain BEM2, stronger effect = lower value", "result": "0.686 (active)"}, {"measurement": "normalized growth", "setting": "locus YER167W, strain BCK2, stronger effect = lower value", "result": "0.994 (inactive)"}, {"measurement": "normalized growth", "setting": "locus YFR010W, strain ubp6, stronger effect = lower value", "result": "0.96 (inactive)"}, {"measurement": "normalized growth", "setting": "locus YGL078C, strain dbp3, stronger effect = lower value", "result": "0.906 (active)"}, {"measurement": "normalized growth", "setting": "locus YGL086W, strain mad1, stronger effect = lower value", "result": "0.779 (active)"}, {"measurement": "normalized growth", "setting": "locus YGL167C, strain pmr1, stronger effect = lower value", "result": "0.971 (inactive)"}, {"measurement": "normalized growth", "setting": "locus YGL173C, strain kem1, stronger effect = lower value", "result": "0.889 (active)"}, {"measurement": "normalized growth", "setting": "locus YGL227W, strain vid30, stronger effect = lower value", "result": "0.892 (active)"}, {"measurement": "normalized growth", "setting": "locus YGL240W, strain doc1, stronger effect = lower value", "result": "0.762 (active)"}, {"measurement": "normalized growth", "setting": "locus YGL248W, strain PDE1, stronger effect = lower value", "result": "0.824 (active)"}, {"measurement": "normalized growth", "setting": "locus YGL253W, strain hxk2, stronger effect = lower value", "result": "0.908 (active)"}, {"measurement": "normalized growth", "setting": "locus YGR135W, strain pre9, stronger effect = lower value", "result": "0.696 (active)"}, {"measurement": "normalized growth", "setting": "locus YGR252W, strain gcn5, stronger effect = lower value", "result": "0.629 (active)"}, {"measurement": "normalized growth", "setting": "locus YHR013C, strain ard1, stronger effect = lower value", "result": "0.947 (inactive)"}, {"measurement": "normalized growth", "setting": "locus YHR027C, strain rpn1, stronger effect = lower value", "result": "0.939 (inactive)"}, {"measurement": "normalized growth", "setting": "locus YHR030C, strain SLT2, stronger effect = lower value", "result": "0.95 (inactive) and 0.812 (active)"}, {"measurement": "normalized growth", "setting": "locus YHR079C, strain IRE1 (second series), stronger effect = lower value", "result": "0.932 (inactive)"}, {"measurement": "normalized growth", "setting": "locus YHR079C, strain IRE1, stronger effect = lower value", "result": "0.756 (active)"}, {"measurement": "normalized growth", "setting": "locus YHR094C, strain hxt1, stronger effect = lower value", "result": "0.941 (inactive)"}, {"measurement": "normalized growth", "setting": "locus YHR129C, strain ARP1, stronger effect = lower value", "result": "0.87 (active)"}, {"measurement": "normalized growth", "setting": "locus YHR142W, strain chs7, stronger effect = lower value", "result": "0.767 (active)"}, {"measurement": "normalized growth", "setting": "locus YHR200W, strain rpn10, stronger effect = lower value", "result": "0.866 (active)"}, {"measurement": "normalized growth", "setting": "locus YIL066C, strain RNR3, stronger effect = lower value", "result": "0.919 (inactive)"}, {"measurement": "normalized growth", "setting": "locus YIL073C, strain SPO22, stronger effect = lower value", "result": "0.889 (inactive)"}, {"measurement": "normalized growth", "setting": "locus YIL125W, strain kgd1, stronger effect = lower value", "result": "0.985 (inactive)"}, {"measurement": "normalized growth", "setting": "locus YIR030C, strain dcg1, stronger effect = lower value", "result": "0.888 (active)"}, {"measurement": "normalized growth", "setting": "locus YJL092W, strain hpr5, stronger effect = lower value", "result": "0.965 (inactive)"}, {"measurement": "normalized growth", "setting": "locus YJL095W, strain BCK1 (second series), stronger effect = lower value", "result": "0.886 (active)"}, {"measurement": "normalized growth", "setting": "locus YJL095W, strain BCK1, stronger effect = lower value", "result": "0.544 (active) and 0.84 (active)"}, {"measurement": "normalized growth", "setting": "locus YJL115W, strain asf1, stronger effect = lower value", "result": "0.984 (inactive)"}, {"measurement": "normalized growth", "setting": "locus YJL129C, strain trk1, stronger effect = lower value", "result": "0.859 (active)"}, {"measurement": "normalized growth", "setting": "locus YJL134W, strain LCB3, stronger effect = lower value", "result": "0.99 (inactive)"}, {"measurement": "normalized growth", "setting": "locus YJL154C, strain vps35, stronger effect = lower value", "result": "0.995 (inactive)"}, {"measurement": "normalized growth", "setting": "locus YJL164C, strain tpk1, stronger effect = lower value", "result": "0.887 (active)"}, {"measurement": "normalized growth", "setting": "locus YJL166W, strain qcr8, stronger effect = lower value", "result": "0.746 (active)"}, {"measurement": "normalized growth", "setting": "locus YJL168C, strain set2, stronger effect = lower value", "result": "0.959 (inactive)"}, {"measurement": "normalized growth", "setting": "locus YJL187C, strain SWE1 (second series), stronger effect = lower value", "result": "0.908 (inactive)"}]}
